These results are taken from ChEMBL document CHEMBL4513160, “CO-ADD screening of MMV (CH) - Small Polar Library”.

Hit rate of the full screen: of about 23,000 compounds, about 30 (0.1%) showed an effect of 50% or more. Shown is part of a subset that was picked to be rich in strong results. Results with a measured potency or affinity are listed apart.

In this assay the test system is Pseudomonas aeruginosa. The conditions noted are these: Concentration 300 ug.mL-1; ASSAY_TEST Inhibition of Bacterial Growth; detection method Absorption (OD600); MEDIA CAMHB; plate type 384well; NBS; CORNING #3640; time 18 hr.
With `COC(=O)c1ccc(=O)n(CC(=O)NCCC(C)C)c1`, the Inhibition (usually the change of the read-out against control, counted positive when it falls) amounted to 4.64%.

On to `O=C(NCCOc1ncccc1Cl)c1cscn1`, for which the Inhibition is given as 13.9%. On to `COc1ccc(CN2C[C@H](O)[C@@H](N(C)C)C2)c(C)c1C`, for which the Inhibition worked out at 27.33%. The figure for `Cc1cc(C(=O)N2C[C@H](C3CC3)[C@@H](N)C2)ccc1O` is 1.32%. With `CC1CCN(CCNC(=O)c2cnccn2)CC1`, the Inhibition was -12.84%.

As for `CNCCN1CCOC(C)(C)C1`, the Inhibition stood at 9.7%.

For the compound `NS(=O)(=O)c1ccc(NC(=O)Cn2ccnc2)cc1`, the Inhibition is 5.95%. Consider `Cc1cc(C(=O)O)cc(N2C[C@H](C3CC3)[C@@H](N)C2)n1`, for which the Inhibition is -2.3%. As to `CC(SCCN1CCOCC1)C(=O)N(C)C(C)C` (stereo unspecified), the Inhibition came out at 5.48%. `N#Cc1ccc(Br)o1`: the Inhibition was found to be 8.03%. Turning to `Cc1cccc(C)c1-n1nnnc1SCC(N)=O`, the Inhibition is reported as 21.56%. For the compound `CNC(=O)C1CCN(CCCOc2ccccc2)CC1`, the Inhibition came out at 24.15%. For the compound `CCCNC(=O)CCNC(=O)NCC`, the Inhibition is 0.02%. The figure for `CCc1ccc(C(=O)NC2CNC[C@@H]2OC)o1` (stereo partly specified) is 36.32%. Take `NCC1(CCO)CCOC1` (stereo unspecified): the Inhibition was 6.83%.

As for `COc1cccc(-c2ccc(CNS(N)(=O)=O)cc2)c1`, the Inhibition is reported as 23.3%. Next, `O=C(NCC1CCNCC1)c1ccncc1`: 12.69%; `CCN(CCn1cccn1)C(=O)CNC(=O)N(C)C`: -8.78%. Regarding `CCN(c1ccccc1)S(N)(=O)=O`, the Inhibition turned out to be 5.95%. Next, `COc1c(C)cnc(CNC(=O)CSC)c1C`: 1.37%. Consider `CN1CCC(NC(=O)CSCc2cccs2)CC1`, for which the Inhibition stood at 12.03%. The figure for `CNC(=O)NC1CN(C(=O)OC(C)(C)C)C1` is -6.26%; for `CN(C)CCCOc1cccc(CN2CC(O)C2)c1` it is 2%; for `OC1(CNCc2ccccn2)CCc2ccccc21` (stereo unspecified) it is 24.9%. Turning to `Cc1c(Cl)cccc1C(=O)NC(C)c1nnnn1C` (stereo unspecified), the Inhibition turned out to be 8.95%. For `Cc1cc(N(C)C)n2nccc2n1`, the Inhibition is -18.53%. For the compound `CCN(CC)C(=O)COc1ccc(C(C)=O)c(F)c1`, the Inhibition is reported as 4.67%. On to `COc1cn(C)c(C(=O)NCc2ccco2)cc1=O`, for which the Inhibition is recorded as 21.6%. Consider `CC(=O)c1ccc(CNc2nccnc2C#N)nc1C`, for which the Inhibition is listed as 14.58%.

For the compound `Cc1nc(C2CCN(C(=O)c3cn[nH]c3)CC2)no1`, the Inhibition was -1.22%.

Consider `NC1CCC(NC(=O)c2ccnc(C3CC3)n2)CC1` (stereo unspecified), for which the Inhibition is reported as 4.44%.

Take `CN1CCC(CCNS(C)(=O)=O)CC1`: the Inhibition is given as -4.45%.

For `CCCc1noc(C(C)Nc2cccc(C(N)=O)c2)n1` (stereo unspecified), the Inhibition came to 24.66%. As to `O=S1(=O)CCC(NCc2csc(-c3ccccn3)n2)C1` (stereo unspecified), the Inhibition is reported as 17.32%. As to `CCC1CN(Cc2ccnc(N)c2)CCO1` (stereo unspecified), the Inhibition is 4.62%. For `COCCNC(=O)CNC(=O)c1cc(C)cc(C)c1Br`, the Inhibition came to 7.79%.

Regarding `CNCCCNC(=O)CCc1ccsc1`, the Inhibition is on record as -24.67%. With `CCC(C)NC(=O)NCc1ccc(-n2ccnc2)nc1` (stereo unspecified), the Inhibition amounted to 14.1%.

For the compound `CN1CCN(C(=O)C2COc3ccccc3O2)CC1=O` (stereo unspecified), the Inhibition worked out at 3.72%. Take `Cc1ccccc1CNc1nnc(CO)s1`: the Inhibition came to 26.98%. For `CC1(CO)COCCN1Cc1ccccc1` (stereo unspecified), the Inhibition amounted to 11.96%. Take `Cc1cccc(C(=O)Nc2nnn(C)n2)c1`: the Inhibition is recorded as 2.82%. Turning to `Cc1n[nH]c(C)c1S(=O)(=O)N1CCN(C)CC1`, the Inhibition stood at 33.93%.

Take `CCNC(=O)Nc1c[nH]nc1C1CCCNC1` (stereo unspecified): the Inhibition came to 15.62%.

In the case of `NS(=O)(=O)NCC1CCCN(CCC2CCCC2)C1` (stereo unspecified), the Inhibition came out at 13.03%. Turning to `Cc1nc(CN2CCC(O)(CN3CCCC3)CC2)c[nH]1`, the Inhibition turned out to be 20.39%. With `O=C(C1CCCO1)N1CCN(c2cc(Br)ccn2)CC1` (stereo unspecified), the Inhibition turned out to be 3.3%. In the case of `c1ccc(-c2nc3c([nH]2)CCNC3)cc1`, the Inhibition stood at 7.84%.

Consider `CNC(=O)CN1CCCC(CO)(CC=C(C)C)C1` (stereo unspecified), for which the Inhibition is reported as 20.92%. The figure for `N#Cc1ccc(CN2CCC3(CCC3O)CC2)cc1` (stereo unspecified) is 20.3%.

On to `Cc1ocnc1C(=O)NCCNC(=O)c1cccnc1`, for which the Inhibition is listed as 1.53%.
